Peg3 promoter: Peg3 promoter activity inhibition | HeLa PEG-Prom luciferase reporter, luminescence, overnight | inhibition, % at 20 µM | hit rate 1.7% among 360,000 | AID 588405;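 active = inhibition of at least 50% at 20 µM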
EBV LMP1 NFkB: Epstein-Barr LMP1 NF-kappaB reporter inhibition; LMP1-induced NF-kappaB luciferase reporter cells, luminescence; inhibition, % at 12.5 µM; hit rate 0.69% among 350,000; in the data active = inhibition above about 41%; inconclusive = no clear call, values can overlap the other calls
TROY signal inh: TROY signaling inhibition | Q293 LMP1-TROYcd NF-kB luciferase reporter, 4 h | inhibition, % at 10 µM | hit rate 0.98% among 360,000;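 active = compounds whose plate-normalised and pattern-corrected inhibition of the luciferase reporter signal at the single screening dose is 50% or more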
TWEAK-Fn14 inh: TWEAK-Fn14 signaling inhibition | TWEAK-stimulated Fn14 reporter cells, luciferase luminescence, 8 h | inhibition, % at 10 µM | hit rate 2% among 360,000 | AID 1159606; in the data active = inhibition above about 50%
MITF TRPM1 inh: reduces MITF-dependent TRPM1 promoter luciferase signal; SK-MEL-5 TRPM1 promoter luciferase, 24 h; inhibition, % at 12.5 µM; hit rate 0.83% among 330,000; AID 488899;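 active = mean inhibition across replicates of 60% or more, whatever share of single replicates reaches that level; inconclusive = some that reach 60%, reason not given; inactive = mean inhibition across replicates below 60%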
Shn3 inh set2: reduces Shn3 3'UTR luciferase signal in osteoblasts. Clone20 osteoblast Shn3 3'UTR firefly luciferase, 24 h. hit rate 0.52% among 360,000. AID 588674. inhibition, % at 12.5 µM;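 active = mean inhibition of at least 75% with every replicate also reaching 75%; inconclusive = mean inhibition at least 75% but some replicate below; inactive = mean inhibition below 75%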
Each line names hits and unclear results; the compound was inactive in the other large screens. Sampled rows, rich in hits. Any-hit rate of the full collection: about 4.1%.

COc1ccc(CCn2c(-c3ccco3)nc3nc4ccccc4nc32)cc1	TWEAK-Fn14 inh 57
CCCn1c(=O)c2c(nc3n2CCCN3CCc2ccccc2)n(C)c1=O	none
CCOC(=O)c1c(C)n(C)c2ccc(OCC(O)CNCCc3ccccc3)cc12 (stereo not drawn)	none
N#Cc1c(C#N)c(SSc2c(C#N)c(C#N)c(N)n2-c2ccccc2)n(-c2ccccc2)c1N	Peg3 promoter 105, MITF TRPM1 inh 93, Shn3 inh set2 89
N#Cc1c(N)n(-c2ccc(N)cc2)c2nc3ccccc3nc12	none
N=c1sccn1CC(=O)Nc1cc(S(=O)(=O)N2CCCCC2)ccc1Cl	none
COc1ccc(Nc2ncc(C(=O)N3CCN(Cc4ccccc4)CC3)c3ccccc23)cc1	TWEAK-Fn14 inh 96
COc1ccc(CCC(=O)NNC(=O)c2ccc(F)cc2)cc1	TWEAK-Fn14 inh 52.6
Cc1ncc(CN2CCC(CO)(CCc3ccccc3)CC2)s1	none
C#CCn1c(S(=O)(=O)Cc2ccc(F)cc2)nc(-c2ccccc2)c1-c1ccccc1	EBV LMP1 NFkB 42.6
COc1cccc(CN2CCNC(=O)C2CC(=O)N(C)C2CCOCC2)c1OC (stereo not drawn)	none
Cc1ccc(-n2c(Cl)c(Cl)nc(Cl)c2=O)cc1	Peg3 promoter 103, EBV LMP1 NFkB 72, TROY signal inh 63, TWEAK-Fn14 inh 102, MITF TRPM1 inh 95, Shn3 inh set2 96
COc1ccc(S(=O)(=O)NC(C)C(=O)Nc2ccc3c(c2)OCO3)cc1OC (stereo not drawn)	none
Cn1c(=O)n(CCc2ccccc2)c(=O)c2c1nc1n2CCCN1Cc1ccccc1	TWEAK-Fn14 inh 52
O=C(CSc1n[nH]c(=O)n1C1CC1)c1c[nH]c2ccccc12	none
Cc1ccc(S(=O)(=O)c2c(C)cc(C)nc2Oc2cccc(C)c2C)cc1	TWEAK-Fn14 inh 72
c1ccc(C(CN2CCOCC2)c2ccccc2)cc1	none
Cc1ccccc1-c1cc(C(=O)O)nn1CC1CC(c2cccc([N+](=O)[O-])c2)=NO1 (stereo not drawn)	none
COc1ccc(Cl)cc1NC(=O)CN(C)S(=O)(=O)c1cccs1	EBV LMP1 NFkB 46.6
COC(=O)/C(=C\c1ccc([N+](=O)[O-])o1)NC(=O)c1ccccc1	none
CN(Cc1cccc(F)c1)C(=O)c1ccc(S(=O)(=O)N2CCCCCC2)cc1	none
COc1ccc(CCNC(=O)C2CCCN(S(C)(=O)=O)C2)cc1 (stereo not drawn)	none
O=C(/C=C/c1cccs1)c1ccc(N2CCOCC2)cc1	TROY signal inh 75, TWEAK-Fn14 inh 89
CCn1cc(C2Nc3ccccc3C(=O)N2O)c(C)n1 (stereo not drawn)	EBV LMP1 NFkB 47
COc1ccc(C(=O)Nn2c(SCc3cccc([N+](=O)[O-])c3)nc3ccccc3c2=O)cc1	TROY signal inh 76, TWEAK-Fn14 inh 79
Cc1cccc(-c2ccc3[nH]c4c(c3c2)CCN2C[C@@H]([C@H](C)O)[C@@H](N(C)C(=O)Nc3ccc(F)cc3)C[C@@H]42)c1	Peg3 promoter 100.4 (no result: MITF TRPM1 inh)
Cc1ccnc2c1ccc1cccnc12	EBV LMP1 NFkB 80, MITF TRPM1 inh 79, Shn3 inh set2 92
Cc1cc(C)c(C(=O)/C=C/c2ccc(C(C)C)cc2)c(=O)[nH]1	Peg3 promoter 68, TROY signal inh 55, TWEAK-Fn14 inh 93
COc1ccc(CNC(=O)c2c(N)n(CCCN3CCOCC3)c3nc4ccccc4nc23)cc1	Peg3 promoter 70
CCOC(=O)c1c(C)[nH]c(C(=O)CSc2nnc(-c3ccncc3)n2CC)c1C	none
Cc1csc(SC(C)C(=O)Nc2ccccc2C)n1 (stereo not drawn)	none
Clc1ccc(-c2nnc(Sc3nc4ccccc4o3)c3ccccc23)cc1	none
O=C(O)c1cc2ccccc2c(N=Nc2cccnc2)c1O	Peg3 promoter 55, MITF TRPM1 inh inconclusive
Cc1nc(SCC(=O)c2ccc(F)c(F)c2)[nH]c(=O)c1Oc1ccc(Cl)cc1	TROY signal inh 53
c1ccc2c(c1)OCCOCCOCCOCCOCCOc1ccccc1OCCOCCOCCO2	Shn3 inh set2 86
CCOC(=O)c1c(C)[nH]c(C(C)=NNC(=O)c2cccs2)c1C	none (no result: MITF TRPM1 inh)
CC1CC(=O)C2=C(C1)Nc1ccccc1SC2c1ccc(F)cc1 (stereo not drawn)	TROY signal inh 66.6
CCOC(=O)C1CCCN(C(=O)c2cccc(S(=O)(=O)N(Cc3ccccc3)c3ccccc3OC)c2)C1 (stereo not drawn)	none
O=C(/C=C/c1cccc(F)c1)c1ccc(N2CCOCC2)cc1	none

Source: PubChem BioAssay (several laboratories)
